Measured values from PubChem BioAssay AID1159580 (chemical genetic matrix, 2015).
The campaign covered roughly 5,500 compounds. About 2,000 (36%) were called active. Another 18% or so got no clear call; they are omitted. Rule as the data show it: active = normalized growth mostly below about 0.91 (no sharp cut-off); inconclusive = no clear call, values can overlap the other calls; inactive = mostly above about 0.92. The list shows a part of the results.

Experiment: chemical genetic growth profiling, strain panel (AID 1159580);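 also: tested at 20 µM; growth read once vehicle control cultures reached saturation at 30 °C; 1 = growth at the plate median or of vehicle wells; lower values mean less growth of the strain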
Details: S. cerevisiae deletion strains, growth OD

Measured: normalized growth

Cc1nc2c(OCc3ccccc3)cccn2c1CC#N
inactive: locus YAL040C, strain CLN3, hits give low values 0.99 | locus YCL061C, strain MRC1 (second series), hits give low values 0.996 | locus YDR363W, strain ESC2, hits give low values 0.987 | locus YER002W, strain NOP16, hits give low values 0.991 | locus YGR078C, strain PAC10, hits give low values 0.996 | locus YMR263W, strain SAP30, hits give low values 1 | locus YMR307W, strain GAS1, hits give low values 0.974 | locus YNL153C, strain GIM3, hits give low values 0.994 | locus YNL175C, strain NOP13, hits give low values 0.991 | locus YNL197C, strain WHI3, hits give low values 1 | locus YNL224C, strain SQS1, hits give low values 0.995 | locus YNL322C, strain KRE1, hits give low values 1.01 | locus YOR083W, strain WHI5 (second series), hits give low values 0.97 | locus YPL241C, strain CIN2, hits give low values 1

CC(C)(C)c1csc(NC(=O)Nc2ccc(Cl)cc2)n1
inactive: locus YAR019C, strain CDC15, hits give low values 0.989 | locus YBL105C, strain PKC1, hits give low values 0.972 | locus YBR135W, strain CKS1, hits give low values 0.973 | locus YBR136W, strain MEC1, hits give low values 0.976 | locus YBR160W, strain CDC28, hits give low values 0.985 | locus YDL017W, strain CDC7, hits give low values 0.982 | locus YDL028C, strain MPS1, hits give low values 0.973 | locus YDL101C, strain DUN1, hits give low values 0.974 | locus YDL108W, strain KIN28, hits give low values 0.978 | locus YDL132W, strain cdc53, hits give low values 0.974 | locus YDR052C, strain DBF4, hits give low values 0.983 | locus YDR054C, strain cdc34, hits give low values 0.974 | locus YDR226W, strain ADK1, hits give low values 0.973 | locus YFL009W, strain cdc4, hits give low values 0.972 | locus YFL029C, strain CAK1, hits give low values 0.97 | locus YFR003C, strain YPI1, hits give low values 0.981 | locus YFR028C, strain CDC14, hits give low values 0.97 | locus YHR205W, strain SCH9, hits give low values 0.583 | locus YIL147C, strain SLN1, hits give low values 0.972 | locus YJL128C, strain PBS2, hits give low values 0.905 | locus YJL157C, strain FAR1, hits give low values 0.81 | locus YJR016C, strain ILV3, hits give low values 0.981 | locus YKL193C, strain SDS22, hits give low values 0.981 | locus YMR001C, strain CDC5, hits give low values 0.97 | locus YMR277W, strain FCP1, hits give low values 0.974 | locus YNL006W, strain LST8, hits give low values 0.979 | locus YNL161W, strain CBK1, hits give low values 0.969 | locus YNL207W, strain RIO2, hits give low values 0.97 | locus YNL222W, strain SSU72, hits give low values 0.983 | locus YOL078W, strain AVO1, hits give low values 0.982 | locus YOL136C, strain PFK27, hits give low values 0.719 | locus YOR061W, strain CKA2, hits give low values 0.732 | locus YOR329C, strain SCD5, hits give low values 0.982 | locus YPL209C, strain IPL1, hits give low values 0.98 | locus YPR025C, strain CCL1, hits give low values 0.977 | locus YPR106W, strain ISR1, hits give low values 0.97 | locus YPR111W, strain DBF20, hits give low values 0.967 | strain NNK1, hits give low values 0.953 | strain TSCII, hits give low values 0.981
active: locus YDL214C, strain PRR2, hits give low values 0.684 | locus YDR477W, strain SNF1, hits give low values 0.605 | locus YER123W, strain YCK3, hits give low values 0.466 | locus YER133W, strain GLC7, hits give low values 0.534 | locus YFR019W, strain FAB1, hits give low values 0.722 | locus YGR040W, strain KSS1, hits give low values 0.634 | locus YGR052W, strain FMP48, hits give low values 0.304 | locus YGR092W, strain DBF2, hits give low values 0.48 | locus YHR030C, strain SLT2, hits give low values 0.39 | locus YHR079C, strain IRE1, hits give low values 0.509 | locus YHR082C, strain KSP1, hits give low values 0.466 | locus YJL095W, strain BCK1, hits give low values 0.345 | locus YJR066W, strain TOR1 (second series), hits give low values 0.625 | locus YJR066W, strain TOR1, hits give low values 0.452 | locus YKL048C, strain ELM1, hits give low values 0.609 | locus YKL067W, strain YNK1, hits give low values 0.732 | locus YKL101W, strain HSL1, hits give low values 0.441 | locus YKL203C, strain TOR2, hits give low values 0.565 | locus YLR113W, strain HOG1, hits give low values 0.28 | locus YLR133W, strain CKI1, hits give low values 0.687 | locus YLR403W, strain SFP1, hits give low values 0.601 | locus YML070W, strain DAK1, hits give low values 0.441 | locus YMR205C, strain PFK2 (second series), hits give low values 0.705 | locus YNL020C, strain ARK1, hits give low values 0.67 | locus YNL183C, strain NPR1, hits give low values 0.281 | locus YNL307C, strain MCK1 (second series), hits give low values 0.553 | locus YOR119C, strain RIO1, hits give low values 0.524 | locus YOR231W, strain MKK1, hits give low values 0.5 | locus YPL031C, strain PHO85, hits give low values 0.43 | locus YPL153C, strain RAD53, hits give low values 0.481 | locus YPL204W, strain HRR25, hits give low values 0.529 | locus YPL256C, strain CLN2, hits give low values 0.44
